Measurements taken from PubChem BioAssay (Tox21).
Several values for one entry are separate records, joined by “and”; a condition that tells them apart may be missing. Equal entries are not always repeated. Inconclusive results are not listed. Activity calls are given as the source filed them. The call rests on the fitted dose curve; in most records, active means well fitted cell-killing curve with a large enough effect in the repeat runs; inconclusive means weak or mixed curves, or effect the other way; inactive means flat fitted curve, though single readings scatter.

Experiment: qHTS RealTime-Glo MT Cell Viability Assay in HEK293 cells - 24 hour (AID 1224886); further: nearly all actives have a fitted effect of over 50% in size
Details: RealTime-Glo luminescence; series mostly up to 76.8 µM
Source text: National Center for Advancing Translational Sciences [NCATS]
NIH Chemical Genomics Center [NCGC]
U.S. Environmental Protection Agency [EPA]
National Institutes of Environmental Health Sciences [NIEHS]
National Toxicology Program [NTP]
U.S. Food and Drug Administration [FDA]
Measure of cell viability is critical in the cell-base assay. Analysis of cell viability is necessary for the characterization of cell responses to cytotoxic drugs and environmental stress. A RealTime-Glo MT Cell Viability Assay to monitor cell viability in real time of continues cell culture during 40 hours of compound treatment was used to screen Tox21 10K library compounds in Hek293 cells. The RealTime-Glo MT Cell Viability Assay is a nonlytic, homogeneous, bioluminescent method to measure cell viability in real time using a simple, plate-based method. The assay involves adding NanoLuc luciferase and a cell-permeant prosubstrate to cells in culture. Viable cells reduce the proprietary prosubstrate to generate a substrate for NanoLuc luciferase. This substrate diffuses from cells into the surrounding culture medium, where it is rapidly used by the NanoLuc Enzyme to produce a luminescent signal. The signal correlates with the number of viable cells, making the assay well suited for cytotoxicity studies.
Tox21 Assay Protocol Summary:
The mixture of Hek293 cell suspension and reagents were dispensed at 600cells/6 ul/well in 1536-well tissue culture treated black solid bottom plates using a Multidrop dispenser. After the assay plates were incubated at a 37 C/5% CO2 incubator for 5 hours, 23 nL of compounds dissolved in DMSO, positive and negative controls was transferred to the assay plate by a pintool work station. The plates were incubated at 37 C for 40 hours. The luminescence intensity were measured at 0h, 8h, 16h, 24h, 32h and 40h time points using ViewLux plate reader during compound treatment.
On the % scale 0 is the no-effect control and ±100 the full control effect; potency means the concentration at half of the fitted maximal effect.

Row | Structure (SMILES) | Potency
1 | C=CC(=O)OCCn1c(=O)n(CCOC(=O)C=C)c(=O)n(CCOC(=O)C=C)c1=O | 11 µM (active)
2 | COc1cccc(N)c1 | inactive
3 | NC(=NCCCCCCN=C(N)/N=C(\N)Nc1ccc(Cl)cc1)/N=C(\N)Nc1ccc(Cl)cc1 | 10.9 µM (active) [middle of 5 runs]
4 | CC/C(=C(\c1ccc(O)cc1)c1ccc(OCCN(C)C)cc1)c1ccccc1 | 21.9 µM (active)
5 | Oc1ccc2cc(SSc3ccc4cc(O)ccc4c3)ccc2c1 | 49 µM (active)
6 | Cc1ccc(O)c(C(C)(C)C)c1 | inactive
7 | CC(C)(C)c1ccc(C(=O)CCCN2CCC(OC(c3ccccc3)c3ccccc3)CC2)cc1 | 8.49 µM (active)
8 | Cc1oc(-c2ccccc2)nc1CCC(=O)c1ccc(CC2SC(=O)NC2=O)cc1 (stereo not given) | inactive
9 | CCCCCCCCCCCCCCCC(=O)OC[C@H](O)[C@H]1OC(=O)C(O)=C1O | inactive
10 | O=C(c1ccc(F)cc1)C1CCN(CCn2c(=O)[nH]c3ccccc3c2=O)CC1 | 9.52 µM (active)
11 | O=C(Nc1ccc(Oc2ccc(Cl)cc2)c(Cl)c1)c1cc(I)cc(I)c1O | inactive
12 | COc1cc(-c2ccc(N=C=O)c(OC)c2)ccc1N=C=O | inactive
13 | CC(C)(C)CC(C)(C)c1ccc(OCCOCC[N+](C)(C)Cc2ccccc2)cc1 | 19.5 µM (active) and 9.52 µM (active)
14 | CCCCCCCCCCCCCCCCCC[N+](C)(C)Cc1ccccc1 | 6.23 µM (active)
15 | Nc1c2ccccc2nc2ccccc12 | 7.66 µM (active) and 21.3 µM (active)
16 | CNC(=O)c1ccccc1 | inactive
17 | O=[N+]([O-])c1cc(Cl)c(Cl)c(Cl)c1Cl | inactive
18 | Oc1ccc(Cl)cc1Sc1cc(Cl)ccc1O | 19.5 µM (active) and 23.9 µM (active)
19 | COc1cc(/C=C/C(=O)O[C@H]2CC[C@]34C[C@]35CC[C@]3(C)[C@@H]([C@H](C)CCC=C(C)C)CC[C@@]3(C)[C@@H]5CC[C@H]4C2(C)C)ccc1O | inactive
20 | On1ccccc1=S | 3.85 µM (active)

Row | Structure (SMILES) | Potency
21 | [Cl][Bi]([Cl])([c]1ccccc1)([c]1ccccc1)[c]1ccccc1 | 3.07 µM (active)
22 | N#CC1(c2ccc(F)cc2)CCC(=O)CC1 | inactive
23 | CCCCCCCC/C=C\CCCCCCCCOCCO | 3.19 µM (active)
24 | Clc1ccccc1C(c1ccccc1)(c1ccccc1)n1ccnc1 | 21.9 µM (active) and 6.01 µM (active)
25 | C[C@H]1[C@H]2CC[C@H]3[C@@H]4CC=C5C[C@@H](N(C)C)CC[C@]5(C)[C@H]4CC[C@]23CN1C | inactive
26 | COC(=O)C1=C(C)NC(C)=C(C(=O)OCCc2ccc(N3CCN(C(c4ccccc4)c4ccccc4)CC3)cc2)C1c1cccc([N+](=O)[O-])c1 (stereo not given) | inactive
27 | c1ccc(CSCc2ccccc2)cc1 | inactive
28 | COc1ccc(-c2ccc3cc(C(=O)O)ccc3c2)cc1C12CC3CC(CC(C3)C1)C2 | 4.77 µM (active)
29 | C/C=C1/C(=O)C[C@H]2[C@@H]3CCC4=CC(=O)CC[C@]4(C)[C@H]3CC[C@]12C | 48.8 µM (active)
30 | CSc1ccc(/C=C2/C(C)=C(CC(=O)O)c3cc(F)ccc32)cc1 | inactive
31 | O=C(Nc1cccc(Cl)c1)OCC#CCCl | 49 µM (active)
32 | O=C(O)c1c(Cl)cccc1Cl | inactive
33 | N#CSc1ccc(N)c([N+](=O)[O-])c1 | 49.3 µM (active)
34 | CC(C)=CCOc1ccc(/C=C/C(=O)c2ccc(OCC=C(C)C)cc2OCC(=O)O)cc1 | inactive
35 | Oc1cccc(-c2c3nc(c(-c4cccc(O)c4)c4ccc([nH]4)c(-c4cccc(O)c4)c4nc(c(-c5cccc(O)c5)c5ccc2[nH]5)CC4)C=C3)c1 | 23.9 µM (active)
36 | CSc1ccc(C(=O)c2[nH]c(=O)[nH]c2C)cc1 | inactive
37 | CCCCc1oc2ccc(NS(C)(=O)=O)cc2c1C(=O)c1ccc(OCCCN(CCCC)CCCC)cc1 | 10.7 µM (active)
38 | CCc1oc2ccccc2c1C(=O)c1cc(Br)c(O)c(Br)c1 | inactive
39 | CCOC(=O)O[C@H](C)OC(=O)c1ccc2c(c1)cc(C(=O)NC1CCN(C(C)C)CC1)n2Cc1cc(-c2ccc(Cl)s2)on1 | 11.5 µM (active)
40 | Oc1cc2ccccc2c2ccccc12 | 9.77 µM (active)
